# From PubChem BioAssay (NCATS)
# Results filed as inconclusive are left out. Where a call stands in place of a potency, no number is given. A number with no mark means an inactive call. Calls of active or inactive are those of the source. The call rests on the fitted dose curve; in most records, active means well fitted inhibition curve with a large enough effect; inconclusive means small, poorly fitted or top-dose-only effect; inactive means no such curve, though single readings can be large or run the other way.
# How the values were obtained:
# [1] = tested on: Zika virus NS2B-NS3 protease (unlinked complex); experiment: Primary screen GU Rhodamine qHTS for Zika virus inhibitors: Unlinked NS2B-NS3 protease assay (AID 1347159); further: nearly all actives have a fitted effect of over 60% in size
# In short: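 Noncovalent NS2B hydrophilic domain/NS3 protease complex (25 nM final) in 10 mM Tris-HCl pH 8.0, 0.01% Tween 20, preincubated 15 min with compounds (up to 114 microM), then 1.5 microM Rhodamine110 substrate. Fluorescence change over 15 min fitted to 4-parameter Hill.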
# [2] = tested on: Zika virus NS2B-NS3 protease (linked construct); experiment: Primary screen NINDS Rhodamine qHTS for Zika virus inhibitors (AID 1347160); further: nearly all actives have a fitted effect of over 55% in size
# In short: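 Purified NS2B-NS3 protease with the NS2B hydrophilic domain joined by a flexible linker (25 nM) in 10 mM Tris-HCl pH 8.0, 0.01% Tween 20, preincubated 15 min at RT with compound; Rhodamine110 peptide substrate 1.5 µM; fluorescence change over 15 min; 4-parameter Hill fit.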
# Potency means the concentration at half of the fitted maximal effect.
structure (smiles),measurement,setting,value
COc1ccc([C@@]2(O)c3c(ccc(CC=C(C)C)c3O)NC(=O)[C@@H]2OC)cc1,Potency,[1],inactive
same,Potency,[2],inactive
CC1CCC2(C=O)C(CO)=CCCC2C1(C)CC(=O)O (stereo not drawn),Potency,[1],11.2 µM (active)
same,Potency,[2],12.6 µM (active)
COc1ccc(F)cc1-c1cc(NC(=O)[C@@H]2CCCNC2)ncc1Cl,Potency,[1],inactive
same,Potency,[2],inactive
O=C(O)Cc1cn(C2OCC(O)C(O)C2O[C@@H]2O[C@H](CO)[C@@H](O)[C@H](O)[C@H]2O)c2ccccc12 (stereo partly drawn),Potency,[1],inactive
same,Potency,[2],inactive
CC12CCC3c4ccc(O)cc4CCC3C1CC(OC1OC(C(=O)O)C(O)C(O)C1O)C2O (stereo not drawn),Potency,[1],inactive
same,Potency,[2],inactive
C[C@H]1[C@H](O)O[C@@H]2O[C@@]3(C)CC[C@H]4[C@H](C)CC[C@@H]1[C@@]24OO3,Potency,[1],inactive
same,Potency,[2],inactive
CC1(C)CC[C@]2(C(=O)O[C@@H]3O[C@H](CO)[C@@H](O)[C@H](O)[C@H]3O)CC[C@]3(C)C(=CCC4[C@@]5(C)C[C@@H](O)[C@H](O)C(C)(C)C5CC[C@]43C)C2[C@@H]1O (stereo partly drawn),Potency,[1],inactive
same,Potency,[2],inactive
CC1(C)CC[C@]2(C(=O)O)CC[C@]3(C)C(=CCC4[C@@]5(C)CC[C@H](O[C@@H]6O[C@H](CO)[C@@H](O)[C@H](O)[C@H]6O[C@@H]6O[C@H](CO)[C@@H](O)[C@H](O)[C@H]6O)[C@@](C)(CO)C5CC[C@]43C)[C@@H]2C1 (stereo partly drawn),Potency,[1],inactive
same,Potency,[2],inactive
CC(=O)O[C@@H](CO[C@@H]1O[C@H](CO)[C@H](O)[C@H](O)[C@H]1O)[C@]1(C)C=C2CC[C@@H]3C(C)(C)[C@@H](O)CC[C@@]3(C)[C@@H]2CC1,Potency,[1],inactive
same,Potency,[2],inactive
COc1ccc(C(O)C(C)OC2OC(CO)C(O)C(O)C2O)cc1 (stereo not drawn),Potency,[1],inactive
same,Potency,[2],inactive
COC1C(CO)OC(n2cnc3c(=O)[nH]cnc32)C1O (stereo not drawn),Potency,[1],inactive
same,Potency,[2],inactive
CC(=O)C1=C(C)N(c2cccc(C(F)(F)F)c2)C(=O)N[C@H]1c1ccc(C#N)nc1,Potency,[1],inactive
same,Potency,[2],inactive
CN(C)C(=O)NC1CCC(CCN2CCN(c3cccc(Cl)c3Cl)CC2)CC1 (stereo not drawn),"activity change, negative = inhibition",[1],13.9% [at 19.1 µM]
same,outcome,[2],inactive [at 10.7 µM]
CC1=CC(=O)CC2C1(O)CCC(C)C21CC(c2ccoc2)OC1=O (stereo not drawn),Potency,[1],inactive
same,Potency,[2],inactive
Cc1cc(C)nc(NS(=O)(=O)c2ccc(NC(=S)NC(=O)COc3ccc(Br)cc3Cl)cc2)n1,Potency,[1],7.08 µM (active)
same,Potency,[2],15.8 µM (active)
CC1(C)CC2C=C(C(=O)O)C3COC(=O)C(O)(CO)C23C1 (stereo not drawn),Potency,[1],inactive
same,Potency,[2],inactive
CC(=O)O[C@@H]1[C@H](O[C@@H]2O[C@@H](CO)[C@H](O)[C@H]2O)[C@@H](O[C@@H]2O[C@@H](C)[C@H](O[C@@H]3OC[C@@H](O)[C@H](O)[C@H]3O)[C@@H](O)[C@H]2O)[C@H](OC(=O)[C@]23CCC(C)(C)C[C@H]2C2=CCC4[C@@]5(C)CC[C@H](O[C@@H]6O[C@H](C(=O)O)[C@@H](O)[C@H](O)[C@H]6O[C@@H]6O[C@H](CO)[C@H](O)[C@H](O)[C@H]6O)[C@@](C)(C=O)C5CC[C@@]4(C)[C@]2(C)CC3)O[C@@H]1C (stereo partly drawn),"activity change, negative = inhibition",[1],10.7% [at 19.1 µM]
same,"activity change, negative = inhibition",[2],-19.7% [at 10.7 µM]
NC(=O)C(CCC(F)(F)F)N(Cc1ccc(-c2ncon2)cc1F)S(=O)(=O)c1ccc(Cl)cc1 (stereo not drawn),Potency,[1],inactive
same,Potency,[2],inactive
CC(O)/C=C/C1C(C)C(O[C@@H]2O[C@H](CO)[C@@H](O)[C@H](O)[C@H]2O)C(O)CC1(C)C (stereo partly drawn),Potency,[1],inactive
same,Potency,[2],inactive
CC(C)=CCC/C(C)=C/CO[C@@H]1O[C@H](CO)[C@@H](O)[C@H](O)[C@H]1O,Potency,[1],inactive
same,Potency,[2],inactive
CN(C)C/C=C/C(=O)Nc1cccc(C(=O)Nc2ccc(Nc3nccc(-c4cccnc4)n3)cc2)c1,Potency,[1],79.4 µM (active)
same,Potency,[2],inactive
C=CC(C)(O)CC/C=C(\C)C(=O)OC1C(O)C(CO)OC(OC(=O)C23CCC(C)(C)CC2C2=CCC4C5(C)CCC(OC6OC(COC7OCC(OC(C)=O)C(O)C7OC7OC(COC(C)=O)C(O)C(O)C7O)C(O)C(O)C6O)C(C)(C)C5CCC4(C)C2(C)C(O)C3O)C1OC1OCC(OC2OCC(O)C(OC3OCC(O)C(O)C3O)C2O)C(O)C1O (stereo not drawn),"activity change, negative = inhibition",[1],18.4% [at 19.1 µM]
same,"activity change, negative = inhibition",[2],18.5% [at 10.7 µM]
CC/C=C\[C@H](O)[C@H](O)C1=C(C)C(=O)[C@]2(O1)C(=O)N[C@@](OC)(C(=O)c1ccccc1)[C@@H]2O,Potency,[1],inactive
same,Potency,[2],inactive
CCc1c(C)nc2c(-c3cnn(-c4cc(CO)ccn4)c3)c[nH]n2c1=O,Potency,[1],inactive
same,Potency,[2],inactive
COc1cc2c(cc1OC)-c1[nH]nc(Nc3cccc(F)c3)c1C2,Potency,[1],inactive
same,Potency,[2],inactive
CC#CC(=O)N1CCC[C@H]1c1nc(-c2ccc(C(=O)Nc3ccccn3)cc2)c2c(N)nccn12,Potency,[1],inactive
same,Potency,[2],inactive
CC(=O)C1=CCC2C3CCC4CC(O[C@@H]5O[C@H](CO)[C@@H](O[C@@H]6O[C@@H](C)[C@H](O)[C@@H](O)[C@H]6O)[C@H](O)[C@H]5O[C@@H]5O[C@H](CO)[C@@H](O)[C@H](O)[C@H]5O)CCC4(C)C3CCC12C (stereo partly drawn),Potency,[1],inactive
same,Potency,[2],inactive
CC(=O)O[C@H]1C[C@@]2(C)[C@@H](CC[C@H]3[C@@]4(C)C=CC(=O)[C@@H](C)[C@@H]4[C@H](O)C(=O)[C@@]32C)/C1=C(/CCC=C(C)C)C(=O)O,Potency,[1],inactive
same,Potency,[2],inactive
CC(C)=CCC[C@](C)(O[C@@H]1O[C@H](CO[C@@H]2O[C@H](CO)[C@@H](O)[C@H](O)[C@H]2O)[C@@H](O)[C@H](O)[C@H]1O)C1CC[C@]2(C)[C@@H]1[C@H](O)CC1[C@@]3(C)CC[C@H](O[C@@H]4O[C@H](CO)[C@@H](O)[C@H](O)[C@H]4O[C@@H]4O[C@H](CO)[C@@H](O)[C@H](O)[C@H]4O)C(C)(C)[C@@H]3CC[C@]12C (stereo partly drawn),Potency,[1],inactive
same,Potency,[2],inactive
